Among all 360,000 compounds or so, about 11,000 (3.1%) were called active. Rule as the data show it: active = activity change below about -30%; inactive = the rest. For the sample, actives were picked, then their nearest neighbours and some compounds at random.
The compounds below were run against D(1A) dopamine receptor (Homo sapiens) (UniProt P21728) (assay: Antagonist of Human D 1 Dopamine Receptor: qHTS). Conditions: HEK293 TREx D1 cells, calcium flux, dopamine EC80; at 10 µM; hits give low values.
Chain of D(1A) dopamine receptor (Homo sapiens) (P21728 whole entry, looked up): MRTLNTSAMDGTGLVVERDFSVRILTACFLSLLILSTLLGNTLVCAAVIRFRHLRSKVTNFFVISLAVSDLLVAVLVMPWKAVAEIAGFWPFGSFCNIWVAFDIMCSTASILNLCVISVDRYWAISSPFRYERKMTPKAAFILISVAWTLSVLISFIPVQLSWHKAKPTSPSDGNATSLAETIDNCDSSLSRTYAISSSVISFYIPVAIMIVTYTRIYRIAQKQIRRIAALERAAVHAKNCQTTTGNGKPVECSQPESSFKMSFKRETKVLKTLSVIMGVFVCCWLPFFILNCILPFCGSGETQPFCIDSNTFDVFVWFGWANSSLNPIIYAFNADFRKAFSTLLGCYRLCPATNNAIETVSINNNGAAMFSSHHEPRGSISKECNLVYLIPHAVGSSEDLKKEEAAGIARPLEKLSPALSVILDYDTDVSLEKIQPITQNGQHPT
Text: Dopamine receptors (DARs) are involved in the etiology and/or therapy of a number of neuropsychiatric and endocrine disorders. For instance, all receptor-based antiparkinsonian drugs work via stimulating the […] DAR subtype whereas all FDA-approved antipsychotic agents are antagonists of this receptor. […] There are three different types of allosteric modulators that we are seeking, two of which will stimulate or augment receptor signaling, allosteric agonists and potentiators, while the third, allosteric antagonists, will attenuate receptor signaling. The present primary screening assay measures compound antagonism after an EC80 addition of dopamine by tracking calcium flux in a […], inducible Hek293 Trex D1 cell line. NIH Chemical Genomics Center [NCGC] NIH Molecular Libraries Probe Centers Network [MLPCN] MLPCN Grant: NS064831-01 Assay Submitter (PI): David Sibley
Freshly passaged cells are plated in 1536 well black, clear bottom plates at a density of 4000 cells/well in 3 ul of complete media containing 1x tetracycline inducer. After an overnight incubation at 30 C in 5% CO2, cells are loaded with 2 ul of the no wash Calcium Assay Kit (ABD Bioquest) and incubated at room temperature for 30 to 90 minutes. Agonist read: A 10 cycle (1 second/cycle) baseline measurement is taken and then the FDSS online 1536 pintool delivers 23 nl of compound library (as well as dopamine controls) to the plate. The plate is measured for kinetically at 1 cycle/sec for 180 seconds. Following the 180 second read, 1 ul of an EC80 (negative modulation assay) is delivered by an onboard pipette head. Measurements are taken kinetically for an additional 180 seconds.
For Cc1ccc(Nc2c(-c3ccc(N(C)C)cc3)nc3nc[nH]n23)cc1, the activity change, negative = inhibition was 1.41% (inactive).
CC(Oc1ccc(F)cc1F)C(=O)/C=C/N(C)C (configuration not stated) was tested, and the activity change, negative = inhibition was 2.85% (inactive).
For CCCN1CCN(CCCNC(=O)Cn2nc(CC)n3c(cc4occc43)c2=O)CC1, the activity change, negative = inhibition was -17.4% (inactive).
With CC(=O)c1ccc(NC(=O)C2CC(=O)Nc3nc4ccccc4n32)cc1 (configuration not stated) the activity change, negative = inhibition was -16% (inactive).
CCOC(=O)COc1nc(C)cc(C(F)(F)F)c1C#N was tested, and the activity change, negative = inhibition was -9.55% (inactive).
CCn1cc(C(=O)N2CCN(c3cc(Cl)ccc3C)CC2)c(=O)c2cc(S(=O)(=O)N3CCCC3)ccc21 was tested, and the activity change, negative = inhibition was -6.15% (inactive).
In the case of Cc1ccc(C)c(N2CCN(C(=O)CN3C(=O)COc4ccc(S(=O)(=O)N5CCCCCC5)cc43)CC2)c1, the activity change, negative = inhibition is reported as -0.74% (inactive).
For Cn1c(=N)n(CC(O)c2cccs2)c2ccccc21 (configuration not stated), the activity change, negative = inhibition was -34.7% (active).
For O=[N+]([O-])c1ccc(N2CCN(c3ccc(O)cc3)CC2)c(Cl)c1, the activity change, negative = inhibition was -19% (inactive).
In the case of Cc1ccc(NC(=O)c2ccc(S(=O)(=O)NCC3CCCO3)cc2)cc1C (configuration not stated), the activity change, negative = inhibition is reported as -12% (inactive).
In the case of CCCN(CC1COc2ccccc2O1)C(=S)Nc1ccc(C)cc1 (configuration not stated), the activity change, negative = inhibition is reported as -12.3% (inactive).
In the case of CCCN(C(=O)Cn1ncc2c([nH]c3ccc(C)cc32)c1=O)c1ccccc1C, the activity change, negative = inhibition is reported as 11.2% (inactive).
With COc1ccc(Cn2ccn(Cc3cccc(OC)c3)c(=O)c2=O)cc1 the activity change, negative = inhibition was -44.5% (active).
In the case of CCc1nc(-c2cc(S(=O)(=O)N3CCN(c4ccc(OC)cc4)CC3)ccc2OC)no1, the activity change, negative = inhibition is reported as -58.8% (active).
COc1cc2[nH]c(=O)n(Cc3ccc(C(=O)NCc4ccc(C)cc4)cc3)c(=O)c2cc1OC was tested, and the activity change, negative = inhibition was 1.6% (inactive).
For Cc1csc2nc(COC(=O)c3ccc(NC(=O)COc4ccccc4F)cc3)cc(=O)n12, the activity change, negative = inhibition was -26.3% (inactive).
With Cc1ccc(S(=O)(=O)N2CCCc3cc(NS(=O)(=O)c4cc(C)ccc4C)ccc32)cc1 the activity change, negative = inhibition was -3.71% (inactive).
In the case of COc1ccc(N(CC(=O)NC2CCCCCCC2)S(=O)(=O)c2c(C)nn(C)c2C)cc1, the activity change, negative = inhibition is reported as -2.1% (inactive).
With Cc1cccc(-c2nc(SCC(=O)Nc3cc(C)on3)c3c(=O)n(C)c(=O)n(C)c3n2)c1 the activity change, negative = inhibition was -1.46% (inactive).
With CC(NC(=S)Nc1ccc(OC(F)F)cc1)c1ccc(F)cc1 (configuration not stated) the activity change, negative = inhibition was -35.4% (active).
Cn1nc(-c2ccccc2)c(-c2ccccc2)c(C(=O)Nc2ccc(S(N)(=O)=O)cc2)c1=O was tested, and the activity change, negative = inhibition was -1.5% (inactive).
For COc1ccc(CCN2C(=O)c3[nH]nc(-c4ccccc4O)c3C2c2ccc(C)cc2)cc1OC (configuration not stated), the activity change, negative = inhibition was -3.51% (inactive).
COc1ccc(N2CCN(CCCNC(=O)C3CCN(S(=O)(=O)N4CCOCC4)CC3)CC2)cc1 was tested, and the activity change, negative = inhibition was 5.25% (inactive).
For CCSc1nsc(NC(=O)Nc2cccc(C(C)=O)c2)n1, the activity change, negative = inhibition was -35% (active).
In the case of CC1CCCN(S(=O)(=O)c2ccc3[nH]c(=O)cc(C(=O)NCCc4ccc(Cl)cc4)c3c2)C1 (configuration not stated), the activity change, negative = inhibition is reported as 15.9% (inactive).
COc1ccccc1-n1c(C)nc2cc(C(=O)NCc3ccc4c(c3)OCO4)ccc21 was tested, and the activity change, negative = inhibition was -36.2% (active).
With CCN(Cc1ccccc1)S(=O)(=O)c1ccc2c(c1)CCCN2C(C)=O the activity change, negative = inhibition was -20% (inactive).
O=C(CCC(=O)N1CCCC1)Nc1ccc([N+](=O)[O-])cc1 was tested, and the activity change, negative = inhibition was 15.5% (inactive).
For CC(=O)c1ccc(NC(=O)CCc2nc(-c3ccc(C)cc3)no2)cc1, the activity change, negative = inhibition was 6.08% (inactive).
With Cc1ccc(Cl)cc1N1CCN(S(=O)(=O)c2cc3[nH]c(=O)c(=O)[nH]c3cc2C)CC1 the activity change, negative = inhibition was 1.65% (inactive).
With O=C(/C=C/c1cccc([N+](=O)[O-])c1)NCCSCc1ccco1 the activity change, negative = inhibition was -26.7% (inactive).
With Cc1ccc(CNC(=O)c2c(O)nc3c(C)cccn3c2=O)cc1 the activity change, negative = inhibition was 16.2% (inactive).
For C#CCCCc1nc2ccccc2c(=O)n1N, the activity change, negative = inhibition was 3.38% (inactive).
O=C(NCc1ccco1)c1nc2ncccn2n1 was tested, and the activity change, negative = inhibition was 8.67% (inactive).
With O=c1c(NCc2cccs2)nccn1-c1ccccc1 the activity change, negative = inhibition was -12.1% (inactive).
CN(C)CCCn1c(SCCN2C(=O)c3ccccc3C2=O)nc2ccccc2c1=O was tested, and the activity change, negative = inhibition was -51.8% (active).
In the case of Cc1ccc(C(=O)Cn2cccn2)cc1, the activity change, negative = inhibition is reported as -6.01% (inactive).
In the case of Cc1ccc(NC(=O)CSc2nc3c([nH]c4ccccc43)c(=O)n2-c2ccccc2)c(C)c1, the activity change, negative = inhibition is reported as -35.7% (active).
For O=C(CC(=O)Nc1ccc(Cl)c(Cl)c1)N/N=C/c1ccc(O)cc1, the activity change, negative = inhibition was -37.9% (active).
In the case of COc1ccc(-c2cc(-c3ccc(F)cc3)nc3c2COc2ccccc2-3)cc1, the activity change, negative = inhibition is reported as 10.1% (inactive).
In the case of Cc1ccc(Nc2nnc(SC(C)C(=O)NC3CC3)s2)cc1 (configuration not stated), the activity change, negative = inhibition is reported as -6.59% (inactive).
In the case of CCN(CCn1cccn1)Cc1cn[nH]c1-c1ccc(OC)cc1F, the activity change, negative = inhibition is reported as 0.481% (inactive).
For O=C(Nc1ccc(-c2nc3cc(NC(=O)c4ccccc4Cl)ccc3o2)cc1)c1ccccc1Cl, the activity change, negative = inhibition was 6.02% (inactive).
In the case of CCOCC(=O)NCc1ccc2c(c1)cc(C)n2C, the activity change, negative = inhibition is reported as -38.5% (active).
With Brc1cc(/C=N/n2cnnc2)oc1Br the activity change, negative = inhibition was -2.4% (inactive).
In the case of Cn1nccc1C(=O)N1CCCC(C(=O)c2ccc(Oc3ccccc3)cc2)C1 (configuration not stated), the activity change, negative = inhibition is reported as -33% (active).
For CC1=C(c2ccc(Cl)cc2)S(=O)(=O)N=C1N1CCN(c2cc(C)ccc2C)CC1, the activity change, negative = inhibition was 3.21% (inactive).
N#CN1CCC(NC(=O)c2ccc(F)cc2)CC1 was tested, and the activity change, negative = inhibition was -14.9% (inactive).
CCn1cc(/C=C(\NC(=O)c2cc(OC)c(OC)c(OC)c2)C(=O)N2CCN(C)CC2)c2ccccc21 was tested, and the activity change, negative = inhibition was 3.95% (inactive).
In the case of Cc1oc2cc(Br)c(O)c(Br)c2c1C(=O)c1ccccc1, the activity change, negative = inhibition is reported as -4.24% (inactive).
With CCC(=O)N1c2ccccc2CC1C(=O)N1CCN(c2ccccc2F)CC1 (configuration not stated) the activity change, negative = inhibition was 10.1% (inactive).
O=C(COc1ccc(Cl)cc1[N+](=O)[O-])N1CCCCC1 was tested, and the activity change, negative = inhibition was 15.9% (inactive).
For COc1cc2ccccc2cc1C(=O)Nc1cccc(-c2nc3ccccc3o2)c1, the activity change, negative = inhibition was -19.2% (inactive).
For CCc1ccc(CNC(=O)c2cc3cc4ccc(OC)cc4nc3o2)cc1, the activity change, negative = inhibition was 2.97% (inactive).
With Cn1nc(-c2ccccc2)c(CSc2cccc(Cl)c2)c1Cl the activity change, negative = inhibition was 2.15% (inactive).
For O=[N+]([O-])c1cc(-c2nc(-c3ccccc3)no2)ccc1NCc1ccco1, the activity change, negative = inhibition was -9.94% (inactive).
With COc1ccccc1NC(=O)Cn1cnc2ccc(S(=O)(=O)N3CCC(C)CC3)cc2c1=O the activity change, negative = inhibition was 0.0222% (inactive).
% is scaled to controls: 0 for no effect and ±100 for the full control effect.
